According to article PMC12820563, “FoxP3 forms a head-to-head dimer in vivo and stabilizes its multimerization on adjacent microsatellites”:
Over roughly 16,000 sequences, “rpm ratio (pull-down/input)” has its median near 0.5; the highest 2% begin near 5.5. This is one part of a sample in which the highest values are shown more often than they occur.

Target: T1, MBP-FoxP3dN (Mus musculus, UniProt Q99JB6 188-423)
T1 sequence: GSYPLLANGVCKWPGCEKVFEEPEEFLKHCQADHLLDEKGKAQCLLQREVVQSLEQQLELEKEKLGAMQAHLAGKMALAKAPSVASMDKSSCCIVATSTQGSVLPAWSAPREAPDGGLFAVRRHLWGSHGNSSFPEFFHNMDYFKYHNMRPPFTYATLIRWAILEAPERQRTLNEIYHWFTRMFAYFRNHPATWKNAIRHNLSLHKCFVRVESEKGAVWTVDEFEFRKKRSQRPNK
Assay: PD-seq (MBP pull-down with sequencing); 20 mM Tris-HCl pH 7.5, 100 mM NaCl, 1.5 mM MgCl2, 0.4 uM protein, 0.1 uM dsDNA library, 30 min, room temperature, amylose pull-down; high values mean tight binding
Settings: protein: recombinant; tags: His6-MBP; chain copies: 2; dsDNA, one strand shown
Procedure, shortened: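 A degenerate double-stranded DNA library, filled in with Klenow, was added at 0.1 µM to 0.4 µM His6-MBP-tagged mouse FoxP3 or FoxP1 fragment lacking the N-terminus, expressed in E. coli. Incubation lasted 30 min at room temperature in Tris pH 7.5 buffer with NaCl and MgCl2, after which complexes were collected on amylose resin, washed three times, digested with proteinase K to free the DNA, barcoded by PCR and sequenced by Illumina. Binding is the pooled-replicate reads-per-million enrichment of pull-down over input.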

Sequence | binding signal
GATGATTGTTCTCCCAGCTGATGAATTATCAGAGTCGAGTAAACAAATTTTCCTAATCTTTCTGTTCAAGCGCCATCTAC | 0.249 RPM ratio (pull-down/input)
GATGATTGTTCTCCCAGCTGATGAATTGTTTGCATCGAGTAAACAAATTTTCCTAATCTTTCTGTTCAAGCGCCATCTAC | 6.03 RPM ratio (pull-down/input)
GATGATTGTTCTCCCAGCTGATGAATTAGATGTGTCGAGTAAACAAATTTTCCTAATCTTTCTGTTCAAGCGCCATCTAC | 2.71 RPM ratio (pull-down/input)
GATGATTGTTCTCCCAGCTGATGAATTTGATGACTCGAGTAAACAAATTTTCCTAATCTTTCTGTTCAAGCGCCATCTAC | 3.97 RPM ratio (pull-down/input)
GATGATTGTTCTCCCAGCTGATGAATTGTCTTACTCGAGTAAACAAATTTTCCTAATCTTTCTGTTCAAGCGCCATCTAC | 0.469 RPM ratio (pull-down/input)
GATGATTGTTCTCCCAGCTGATGAATTGTCGTGTTCGAGTAAACAAATTTTCCTAATCTTTCTGTTCAAGCGCCATCTAC | 0.915 RPM ratio (pull-down/input)
GATGATTGTTCTCCCAGCTGATGAATTTGTTGAGTCGAGTAAACAAATTTTCCTAATCTTTCTGTTCAAGCGCCATCTAC | 5.53 RPM ratio (pull-down/input)
GATGATTGTTCTCCCAGCTGATGAATTGGATGGCTCGAGTAAACAAATTTTCCTAATCTTTCTGTTCAAGCGCCATCTAC | 0.46 RPM ratio (pull-down/input)
GATGATTGTTCTCCCAGCTGATGAATTATATATATCGAGTAAACAAATTTTCCTAATCTTTCTGTTCAAGCGCCATCTAC | 1.27 RPM ratio (pull-down/input)
GATGATTGTTCTCCCAGCTGATGAATTTCCGCCTTCGAGTAAACAAATTTTCCTAATCTTTCTGTTCAAGCGCCATCTAC | 3.28 RPM ratio (pull-down/input)
GATGATTGTTCTCCCAGCTGATGAATTCCTTTTATCGAGTAAACAAATTTTCCTAATCTTTCTGTTCAAGCGCCATCTAC | 0.345 RPM ratio (pull-down/input)
GATGATTGTTCTCCCAGCTGATGAATTGATAATCTCGAGTAAACAAATTTTCCTAATCTTTCTGTTCAAGCGCCATCTAC | 0.411 RPM ratio (pull-down/input)
GATGATTGTTCTCCCAGCTGATGAATTTGCTTTGTCGAGTAAACAAATTTTCCTAATCTTTCTGTTCAAGCGCCATCTAC | 6.34 RPM ratio (pull-down/input)
GATGATTGTTCTCCCAGCTGATGAATTAAGTAATTCGAGTAAACAAATTTTCCTAATCTTTCTGTTCAAGCGCCATCTAC | 1.05 RPM ratio (pull-down/input)
GATGATTGTTCTCCCAGCTGATGAATTCCCCCACTCGAGTAAACAAATTTTCCTAATCTTTCTGTTCAAGCGCCATCTAC | 0.253 RPM ratio (pull-down/input)
GATGATTGTTCTCCCAGCTGATGAATTTGCTATTTCGAGTAAACAAATTTTCCTAATCTTTCTGTTCAAGCGCCATCTAC | 5.54 RPM ratio (pull-down/input)
GATGATTGTTCTCCCAGCTGATGAATTAGATCATTCGAGTAAACAAATTTTCCTAATCTTTCTGTTCAAGCGCCATCTAC | 0.534 RPM ratio (pull-down/input)
GATGATTGTTCTCCCAGCTGATGAATTGCTCAGATCGAGTAAACAAATTTTCCTAATCTTTCTGTTCAAGCGCCATCTAC | 0.345 RPM ratio (pull-down/input)
GATGATTGTTCTCCCAGCTGATGAATTCACGTGTTCGAGTAAACAAATTTTCCTAATCTTTCTGTTCAAGCGCCATCTAC | 0.58 RPM ratio (pull-down/input)
GATGATTGTTCTCCCAGCTGATGAATTGTGATGATCGAGTAAACAAATTTTCCTAATCTTTCTGTTCAAGCGCCATCTAC | 2.48 RPM ratio (pull-down/input)

Sequence | binding signal
GATGATTGTTCTCCCAGCTGATGAATTTCGCCTTTCGAGTAAACAAATTTTCCTAATCTTTCTGTTCAAGCGCCATCTAC | 5.39 RPM ratio (pull-down/input)
GATGATTGTTCTCCCAGCTGATGAATTCTCTCCATCGAGTAAACAAATTTTCCTAATCTTTCTGTTCAAGCGCCATCTAC | 0.223 RPM ratio (pull-down/input)
GATGATTGTTCTCCCAGCTGATGAATTTTTTGAGTCGAGTAAACAAATTTTCCTAATCTTTCTGTTCAAGCGCCATCTAC | 0.237 RPM ratio (pull-down/input)
GATGATTGTTCTCCCAGCTGATGAATTCTCCCGTTCGAGTAAACAAATTTTCCTAATCTTTCTGTTCAAGCGCCATCTAC | 0.247 RPM ratio (pull-down/input)
GATGATTGTTCTCCCAGCTGATGAATTACTGAATTCGAGTAAACAAATTTTCCTAATCTTTCTGTTCAAGCGCCATCTAC | 0.586 RPM ratio (pull-down/input)
GATGATTGTTCTCCCAGCTGATGAATTCTTACGCTCGAGTAAACAAATTTTCCTAATCTTTCTGTTCAAGCGCCATCTAC | 0.256 RPM ratio (pull-down/input)
GATGATTGTTCTCCCAGCTGATGAATTCTTTGATTCGAGTAAACAAATTTTCCTAATCTTTCTGTTCAAGCGCCATCTAC | 0.276 RPM ratio (pull-down/input)
GATGATTGTTCTCCCAGCTGATGAATTAAAGTGCTCGAGTAAACAAATTTTCCTAATCTTTCTGTTCAAGCGCCATCTAC | 0.358 RPM ratio (pull-down/input)
GATGATTGTTCTCCCAGCTGATGAATTGCGCCTGTCGAGTAAACAAATTTTCCTAATCTTTCTGTTCAAGCGCCATCTAC | 6.14 RPM ratio (pull-down/input)
GATGATTGTTCTCCCAGCTGATGAATTGAAGCATTCGAGTAAACAAATTTTCCTAATCTTTCTGTTCAAGCGCCATCTAC | 4.38 RPM ratio (pull-down/input)
GATGATTGTTCTCCCAGCTGATGAATTGAGTTAATCGAGTAAACAAATTTTCCTAATCTTTCTGTTCAAGCGCCATCTAC | 0.369 RPM ratio (pull-down/input)
GATGATTGTTCTCCCAGCTGATGAATTTTTTACTTCGAGTAAACAAATTTTCCTAATCTTTCTGTTCAAGCGCCATCTAC | 0.261 RPM ratio (pull-down/input)
GATGATTGTTCTCCCAGCTGATGAATTTGTATGGTCGAGTAAACAAATTTTCCTAATCTTTCTGTTCAAGCGCCATCTAC | 6.04 RPM ratio (pull-down/input)
GATGATTGTTCTCCCAGCTGATGAATTTATGATATCGAGTAAACAAATTTTCCTAATCTTTCTGTTCAAGCGCCATCTAC | 1.11 RPM ratio (pull-down/input)
GATGATTGTTCTCCCAGCTGATGAATTCTCTGCCTCGAGTAAACAAATTTTCCTAATCTTTCTGTTCAAGCGCCATCTAC | 0.284 RPM ratio (pull-down/input)
GATGATTGTTCTCCCAGCTGATGAATTTCGTTATTCGAGTAAACAAATTTTCCTAATCTTTCTGTTCAAGCGCCATCTAC | 2.7 RPM ratio (pull-down/input)
GATGATTGTTCTCCCAGCTGATGAATTTATTACGTCGAGTAAACAAATTTTCCTAATCTTTCTGTTCAAGCGCCATCTAC | 1.22 RPM ratio (pull-down/input)
GATGATTGTTCTCCCAGCTGATGAATTCGATATTTCGAGTAAACAAATTTTCCTAATCTTTCTGTTCAAGCGCCATCTAC | 1.79 RPM ratio (pull-down/input)
GATGATTGTTCTCCCAGCTGATGAATTCCGACGATCGAGTAAACAAATTTTCCTAATCTTTCTGTTCAAGCGCCATCTAC | 0.285 RPM ratio (pull-down/input)
GATGATTGTTCTCCCAGCTGATGAATTGTATGTGTCGAGTAAACAAATTTTCCTAATCTTTCTGTTCAAGCGCCATCTAC | 3.75 RPM ratio (pull-down/input)
